Reference: PubChem BioAssay (EPA / NIEHS)
Records with an inconclusive call do not appear. Activity calls are given as the source filed them. The calls were made as follows, unless noted: active = hit-call score of the fitted dose curve at least 0.9, where 1 is the maximum; inactive = score below 0.9.

Legend:
[1] = CCTE_Shafer_MEA_dev_LDH: CCTE's Lactate Dehydrogenase Assay for Cytotoxicity in the Neural Network Formation Assay, Shafer Lab (AID 2284068; active = hit-call score of the fitted dose curve at least 0.9, where 1 is the maximum;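 also: exposure for twelve days from plating with re-dosing on DIV 5 and 9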)
In short: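 Developing rat cortical networks on MEA plates are exposed to compound for 12 days from plating. LDH activity is measured spectrophotometrically, with DMSO as baseline.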

[2] = CCTE_Shafer_MEA_dev_AB: CCTE's Alamar Blue Assay for Cytotoxicity in the Neural Network Formation Assay, Shafer Lab (AID 2284083; active = hit-call score of the fitted dose curve at least 0.9, where 1 is the maximum;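 also: resazurin reduction fluorescence as viability of cultured neurons; twelve days of exposure from plating with re-dosing on DIV 5 and 9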)
In short: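 Cytotoxicity companion to the developmental MEA: primary rat cortical neurons, 12-day exposure starting day 0, compound refreshed DIV 5 and 9; resazurin fluorescence, fitted against DMSO vehicle.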

[3] = CCTE_Shafer_MEA_acute_LDH: CCTE's Lactate Dehydrogenase Assay for Cytotoxicity in the Neural Acute Assay, Shafer Lab (AID 2284086; active = hit-call score of the fitted dose curve at least 0.9, where 1 is the maximum;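 also: active means LDH release rises above DMSO vehicle level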)
In short: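 Medium collected from MEA wells of primary rat cortical cultures (DIV 13 or 15) immediately after 40 min chemical exposure is assayed spectrophotometrically for lactate dehydrogenase activity. Endpoint fitted in positive direction versus DMSO.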

[4] = CCTE_Shafer_MEA_dev_mutual_information_norm: CCTE's Neural Network Formation Assay for Mutual Information Normalization, Shafer Lab (AID 2284091);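 as to AC50: mutual information between electrodes summarised as area under curve across four recording days; potency is for a decrease in mutual information relative to DMSO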
In short: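 Shared information across electrodes, tracked on days 5, 7, 9 and 12 of network development and collapsed as trapezoidal area under the curve. Rat cortical cultures were treated continuously from plating, with treatment renewed at feeds on DIV 5 and 9; DMSO baseline, negative-direction fit.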

[5] = CCTE_Shafer_MEA_dev_correlation_coefficient_mean: CCTE's Neural Network Formation Assay for Mean Correlation Coefficient, Shafer Lab (AID 2284093);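 as to AC50: well mean pairwise spike train correlation integrated as AUC over recording days 5 to 12; potency fitted for loss of correlation relative to DMSO vehicle wells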
In short: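 Extracellular firing from rat cortical networks on 48-well MEAs, DMSO-referenced, negative fitting direction. Compound present from plating to DIV12; mean pairwise correlation per well integrated over DIV5–12 recordings by trapezoidal AUC.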

[6] = UKN4_HCS_LUHMES_neurite_outgrowth: University of Konstanz (UKN) Leist Lab Neurite Outgrowth Assay in human LUHMES cells (UKN4) (AID 2284206); details: actives raise or lower the signal
In short: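 Human LUHMES cells were differentiated for two days, replated and treated with chemicals for 24 h. Neurite outgrowth was quantified as calcein-stained neurite area by HCS imaging, fitted bidirectionally relative to DMSO.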

[7] = IUF_NPC1b_proliferation_BrdU_72hr: Leibniz Research Institute for Environmental Medicine (IUF) 72-hour Neural Progenitor Cell Bromodeoxyuridine (BrdU) Proliferation Assay (NPC1b) (AID 2284207)
In short: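 Human fetal cortex-derived (GW 16-19) neural progenitor spheres, 0.25-0.35 mm, one per well in EGF/FGF proliferation medium, exposed to compound for 72 h at 37C, pH 7.2-7.6. BrdU incorporation over the final 16 h read by luminescence ELISA, relative to DMSO.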

[8] = IUF_NPC1a_proliferation_area_72hr: Leibniz Research Institute for Environmental Medicine (IUF) 72-hour Neural Progenitor Cell Proliferation Area Assay (NPC1a) (AID 2284208)
In short: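 Measured in 3D suspension: each well held one primary hNPC sphere grown with EGF and FGF at pH 7.2-7.6. Compound stayed on for 72 h, then area was imaged; spheres lacking growth factors defined reduced proliferation.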

[9] = IUF_NPC1_viability_72hr: Viability Assessment at 72 hours in the Leibniz Research Institute for Environmental Medicine (IUF) Neural Progenitor Cell Proliferation Assay (NPC1) (AID 2284209)
In short: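 Spheres of primary human neural progenitors were plated singly in proliferation medium and treated for 72 h. Mitochondrial reduction of resazurin was then measured by fluorescence and analysed against DMSO controls.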

[10] = CCTE_Mundy_HCI_Cortical_Synap_Neur_Matur_NeuriteSpotCountPerNeuriteLength: CCTE's Synaptogenesis and Neurite Maturation Assay in rat cortical cells for Neurite Spot Count per Neurite Length, Mundy Lab (AID 2284210)
In short: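 Synaptophysin spots per unit neurite length, measured by automated imaging of MAP2/synaptophysin/Hoechst-stained neurons. Cultures from rat cortex received chemical at DIV 7 with media change through DIV 12; glial growth arrested by AraC at DIV 5; DMSO baseline.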

[11] = CCTE_Mundy_HCI_Cortical_Synap_Neur_Matur_BPCount: CCTE's Synaptogenesis and Neurite Maturation Assay in rat cortical cells for Branch Point Count, Mundy Lab (AID 2284211)
In short: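 HCI read-out of branch points from MAP2/synaptophysin/Hoechst immunofluorescence; rat cortical cultures, AraC DIV 5, dosing DIV 7, fixed DIV 12; fit in positive direction vs DMSO baseline.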

[12] = CCTE_Mundy_HCI_Cortical_NOG_NeuriteCount: CCTE's Neurite Outgrowth Assay in rat cortical cells for Neurite Count, Mundy Lab (AID 2284212);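 also: cells fixed about two days after chemical exposure began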
In short: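 Rat cortical primary cells; compound added 2 h post-plating, 1/10 dilution of working solution. Anti-betaIII-tubulin/AF488 ICC; ArrayScan neurite count vs DMSO.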

[13] = CCTE_Mundy_HCI_Cortical_NOG_NeuriteLength: CCTE's Neurite Outgrowth Assay in rat cortical cells for Neurite Length, Mundy Lab (AID 2284213);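 as to AC50: neurites imaged about 48 to 50 h after chemical exposure began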
In short: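 First, rat primary cortical cells were plated and, 2 h later, given test chemical as a 1/10 dilution. Finally, βIII-tubulin immunostaining enabled automated imaging of neurite length.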

[14] = CCTE_Mundy_HCI_Cortical_Synap_Neur_Matur_NeuriteLength: CCTE's Synaptogenesis and Neurite Maturation Assay in rat cortical cells for Neurite Length, Mundy Lab (AID 2284214)
In short: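 Cultures of rat primary cortical cells received chemical at DIV 7 and were fixed at DIV 12, after glial arrest with AraC at DIV 5. Neurite length was measured by automated imaging of MAP2 immunofluorescence.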

[15] = CCTE_Mundy_HCI_Cortical_Synap_Neur_Matur_NeuriteSpotCountPerNeuron: CCTE's Synaptogenesis and Neurite Maturation Assay in rat cortical cells for Neurite Spot Count per Neuron Count, Mundy Lab (AID 2284215)
In short: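 Developing rat cortical neurons, with glia suppressed by AraC, are exposed to chemicals from DIV 7 to DIV 12. Automated fluorescence imaging of MAP2-labelled neurites and synaptophysin puncta yields a count per neuron, normalised against DMSO wells.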

[16] = CCTE_Mundy_HCI_Cortical_Synap_Neur_Matur_SynapseCount: CCTE's Synaptogenesis and Neurite Maturation Assay in rat cortical cells for Synapse Count, Mundy Lab (AID 2284218)
In short: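 Cells were plated, allowed 2 hr to attach, treated with AraC at DIV 5, then exposed to chemicals from DIV 7 until DIV 12. After fixation and MAP2/synaptophysin immunolabelling, synapses per neuron were quantified by automated imaging against DMSO.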

[17] = UKN5_HCS_SBAD2_neurite_outgrowth: University of Konstanz (UKN) Leist Lab Neurite Outgrowth Assay in human iPSC-derived immature Dorsal Root Ganglia Neurons (UKN5) (AID 2284070); details: actives raise or lower the signal
In short: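 Thaw, seed on Matrigel (100.000 cells/cm2), dose 1 h later; at 23 h live-stain with H-33342 and calcein-AM for 60 min; image at 24 h. Neurite area fitted bidirectionally vs DMSO.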

[18] = UKN2_HCS_IMR90_neural_migration: University of Konstanz (UKN) Leist Lab Neural Crest Cell Migration Assay in human induced IMR90 Pluripotent Stem Cells (UKN2) (AID 2284204); details: actives raise or lower the signal
In short: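 High-content imaging of calcein-AM and Hoechst stained cells quantifies migration into a stopper-defined gap after 24 h compound exposure. Neural crest cells from IMR90 iPSC migrated 24 h in EGF/FGF N2-S medium before dosing; DMSO baseline.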

[19] = CCTE_Shafer_MEA_acute_AB: CCTE's Alamar Blue Assay for Cytotoxicity in the Neural Acute Assay, Shafer Lab (AID 2284069; active = hit-call score of the fitted dose curve at least 0.9, where 1 is the maximum;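 also: active compounds lower the viability signal compared with DMSO wells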)
In short: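 Cytotoxicity endpoint for acute MEA exposures of primary rat cortical neurons on day 13 or 15. Resazurin reduction is read fluorescently at 544/590 nm, with DMSO as the negative-control baseline.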

[20] = CCTE_Mundy_HCI_hN2_NOG_NeuriteCount: CCTE's Neurite Outgrowth Assay in human hN2 cells for Neurite Count, Mundy Lab (AID 2284219; active = hit-call score of the fitted dose curve at least 0.9, where 1 is the maximum)
In short: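 In this morphology assay, hNP1-derived neurons received test chemical 2 h post-plating and were fixed two days later in warm paraformaldehyde/sucrose containing Hoechst 33342. Neurites, labelled by rabbit anti-βIII-tubulin (1:800) and Alexa Fluor-488 (1:500), were counted automatically.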

Measured: AC50

Cc1cc(C(F)(C(F)(F)F)C(F)(F)F)ccc1NC(=O)c1cccc(I)c1C(=O)NC(C)(C)CS(C)(=O)=O
active: [1] 11.3 µM | [2] 4.32 µM | [5] 19.2 µM | [6] 0.264 µM
not listed: [17] | [18] | [19] | [20]
inactive: all other assays above

O=S1OC[C@@H]2[C@H](CO1)[C@]1(Cl)C(Cl)=C(Cl)[C@@]2(Cl)C1(Cl)Cl (stereo partly specified)
active: [18] 14.6 µM | [6] 18.6 µM | [9] 2.59 µM
inactive: [17] | [7] | [8]

Cc1ccccc1OP(=O)(Oc1ccccc1C)Oc1ccccc1C
active: [1] 20.2 µM | [2] 21.1 µM | [4] 11.5 µM | [5] 15 µM | [18] 4.73 µM | [11] 26.4 µM | [12] 19.2 µM | [13] 19.6 µM | [14] 3.54 µM | [15] 3.81 µM | [16] 3.85 µM
inactive: [3] | [7] | [8] | [9] | [10]

Oc1cc(Cl)c(Cl)cc1Cl
inactive: [19] | [3]

CC(F)(F)CC(F)(F)F
inactive: [2] | [4] | [5]

O=S(=O)(F)C(F)(F)C(F)(F)C(F)(F)C(F)(F)F
inactive: [2] | [4] | [5]

CCCCOC(=O)COC(=O)c1ccccc1C(=O)OCCCC
inactive: [19] | [3]

CS(=O)(=O)c1ccc(C(=O)C2C(=O)CCCC2=O)c(Cl)c1COCC(F)(F)F
not listed: [1] | [6] | [17] | [18] | [19] | [20]
inactive: all other assays above

O=C(Cc1ccccc1)OCCc1ccccc1
inactive: [3]

N#Cc1cccnc1
inactive: [3]

FC(F)OCC(F)(F)C(F)(F)F
inactive: [4] | [5]

C=CCOC(F)(C(F)(F)F)C(F)(F)F
inactive: [4] | [5]

CC(=O)C(F)(F)C(F)(F)F
inactive: [4] | [5]

CNC(=O)CSP(=O)(OC)OC
not listed: [2] | [3] | [19]
inactive: all other assays above

CC(C)(C)c1ccccc1O
inactive: [19] | [3]

OCCCCO
inactive: [19] | [3]

CC1(C)[C@H](C(=O)O[C@H](C#N)c2cccc(Oc3ccccc3)c2)[C@@H]1/C=C(\Cl)C(F)(F)F
active: [1] 22.7 µM | [2] 12.9 µM | [4] 1.4 µM | [5] 5.11 µM | [7] 3.63 µM | [10] 4.59 µM | [11] 2.28 µM | [12] 19.9 µM | [13] 19.5 µM | [14] 2.35 µM | [15] 2.16 µM | [16] 2.13 µM
inactive: [8] | [9]

CCOCn1c(-c2ccc(Cl)cc2)c(C#N)c(Br)c1C(F)(F)F
inactive: [7]
active: [1] 12.1 µM | [2] 20.4 µM | [4] 1.72 µM | [5] 5.53 µM | [18] 9.47 µM | [8] 26.3 µM | [9] 26.8 µM | [10] 22.7 µM | [11] 13.1 µM | [12] 23.2 µM | [13] 22.4 µM | [14] 15.5 µM | [15] 13.5 µM | [16] 13.5 µM

CC(C)[C@@H](Nc1ccc(C(F)(F)F)cc1Cl)C(=O)OC(C#N)c1cccc(Oc2ccccc2)c1 (stereo partly specified)
active: [1] 23.5 µM | [2] 14.5 µM | [4] 9.36 µM | [5] 14.5 µM | [15] 4.59 µM
not listed: [6] | [17] | [18] | [20]
inactive: all other assays above

CCCCCCCCCCCCc1cccc(S(=O)(=O)O)c1
inactive: [19] | [3]

NC(=O)c1ccc(N)nc1
inactive: [10] | [20]
active: [1] 6.05 µM | [2] 8.53 µM | [4] 7.61 µM | [5] 4.57 µM | [11] 9.07 µM | [12] 14.5 µM | [13] 14 µM | [14] 9.47 µM | [15] 9.32 µM | [16] 9.12 µM

Oc1ccc(Cc2ccc(O)cc2)cc1
inactive: [19]

C=CC(F)(C(F)(F)F)C(F)(F)C(F)(F)F (stereo unspecified)
inactive: [1] | [4] | [5]

CN(C)C(=S)S
inactive: [19]

Clc1cccc(Cl)c1Cl
inactive: [3]

OC(Cc1ccccc1Cl)(Cn1[nH]cnc1=S)C1(Cl)CC1 (stereo unspecified)
active: [1] 73.5 µM | [2] 71.3 µM | [4] 6.39 µM | [5] 21.5 µM | [18] 35.4 µM | [7] 0.0417 µM | [10] 80.4 µM | [11] 50 µM | [14] 42.7 µM | [15] 50 µM | [16] 50 µM
inactive: [8] | [9] | [12] | [13]
